# Reference: PubChem BioAssay AID687028 (Broad Institute, 2013)
# Out of some 1,400 compounds screened, about 55 (4%) were called active. The rule behind the calls is not given here. Only a sample is shown. Results with a measured potency or affinity are listed apart.
# Assay: A549 cell toxicity, dose response, cytotoxicity control, plate reader, cherry-pick samples (AID 687028);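 note: cells incubated with compound for three days before reading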
# Settings: series mostly up to 19.5 µM
row,Structure (SMILES),outcome
1,COc1ccc(-c2cnc3c(NC(C)=O)cc(-c4ccccc4OC)cn23)cc1OC,inactive
2,O=C(OCc1ccccc1)N1CCC2CC1c1ccc(-c3ccc4c(c3)OCO4)cc12 (stereo not given),inactive
3,Cc1cc(F)ccc1S(=O)(=O)Nc1ncnc2scc(-c3ccc(F)cc3)c12,inactive
4,C[C@@H]1CN([C@@H](C)CO)C(=O)c2cc(NC(=O)Nc3ccc(C(F)(F)F)cc3)ccc2O[C@@H]1CN(C)C(=O)NC1CCCCC1,inactive
5,CC1(C(=O)NCc2ccccc2)CN(S(C)(=O)=O)CC(=O)N1CCc1ccccc1F (stereo not given),inactive
6,COc1ccccc1S(=O)(=O)N(C)C[C@H]1Oc2cc(C#CCC(C)C)ccc2S(=O)(=O)N([C@@H](C)CO)C[C@@H]1C,inactive
7,Cc1ccc2oc3c(c(=O)c2c1)C(c1cccc(Cl)c1)N(CCCN1CCOCC1)C3=O (stereo not given),inactive
8,O=C(c1ccc2c(c1)OCO2)N1CCC(Cc2ccccc2)CC1,inactive
9,O=C(NCc1ccccn1)C(=O)NCC1OCCN1S(=O)(=O)c1ccc(Br)cc1 (stereo not given),inactive
10,CC1(NC(=O)c2cc(Cl)nc3ccccc23)CCS(=O)(=O)C1 (stereo not given),inactive
11,COc1ccc(Cl)cc1N1C(=O)CC(N2CCN(S(=O)(=O)c3ccccc3F)CC2)C1=O (stereo not given),inactive
12,CN(C)c1ccc(-c2cc3ccccc3c(=O)o2)cc1,inactive
13,Cc1ccc(C)c(C(Nc2ccccc2)c2ccc3ccc(C)nc3c2O)c1 (stereo not given),inactive
14,CCOC(=O)Cc1sc(N)nc1C,inactive
15,O=C(Nc1cccc(Cl)c1)c1ccccc1,inactive
16,CCCCCNC(=O)c1[nH]c(C(F)(F)F)nc1-c1ccccc1,inactive
17,COC(=O)c1ccc2nc(C3CCCCC3)c(Cc3ccccc3OC)n2c1,inactive
18,CCCCNC(=O)c1ccc(NS(=O)(=O)c2ccc3[nH]c(=O)[nH]c3c2)cc1,inactive
19,COc1cc(NC(C)=O)c2ncccc2c1Br,inactive
20,CC(=O)Nc1cccc2ncccc12,inactive
21,CCOc1cc(CNCCN2CCOCC2)ccc1OCc1ccccc1Cl,inactive
22,CC1=NCCN1CCNC(=O)Nc1ccc(C(C)(C)C)cc1,inactive
23,C[C@H](CO)N1C[C@H](C)[C@H](CN(C)C)Oc2ncc(C#CC3CC3)cc2C1=O,inactive
24,C/C=C/c1ccc([C@H]2[C@@H](CO)N3CCCCN(S(=O)(=O)c4ccccc4)C[C@@H]23)cc1,inactive

row,Structure (SMILES),outcome
1,C[C@H](CO)N1C[C@H](C)[C@H](CN(C)C(=O)c2ccccc2)Oc2cc(C3=CCCCC3)ccc2S1(=O)=O,inactive
2,Cc1ccc(S(=O)(=O)N(C)C[C@H]2Oc3ccc(NS(=O)(=O)c4ccc(F)cc4)cc3C(=O)N([C@H](C)CO)C[C@@H]2C)cc1,inactive
3,Cc1cc(O)c(C(C)C)cc1NC(=O)c1ccccc1Cl,inactive
4,Cc1ccc(OCCCCNC(C)c2ccccc2)c(C)c1 (stereo not given),inactive
5,Cc1ccc(NC(=O)C(=O)NCC2CCCN2S(=O)(=O)c2cccs2)cc1 (stereo not given),inactive
6,N#C[C@@H]1[C@H](c2ccc(C#Cc3ccccc3F)cc2)[C@@H](CO)N1C(=O)C1CC1,inactive
7,COc1ccc(C(C)(NC(C)=O)c2nc(-c3cccc(F)c3)cs2)cc1 (stereo not given),inactive
8,ClCCCc1cn(C[C@H]2CC[C@@H]([C@@H]3CC[C@H](Cn4cc(CCCCl)nn4)O3)O2)nn1,inactive
9,C[C@H]1CN([C@@H](C)CO)C(=O)c2cccc(NS(=O)(=O)c3ccccc3)c2O[C@@H]1CN(C)Cc1ccc(Cl)c(Cl)c1,inactive
10,Cc1c(C(=O)OC(C)C)sc(N)c1C(=O)OC(C)C,inactive
11,O=C(NCCNC(=O)c1cc(F)cc(F)c1)c1cc(F)cc(F)c1,inactive
12,O=C(NCc1ccccc1)C(c1ccncc1)n1c(=O)c(-c2ccccc2)nc2ccccc21 (stereo not given),inactive
13,CCCc1nc2ccccc2n1C(C)C(=O)NC(C)(C)C (stereo not given),inactive
14,COc1ccc2c3c([nH]c2c1)[C@@H](CO)N(C(=O)C1CCOCC1)CC31CN(C)C1,inactive
15,CN(C)C(=O)c1cccc(-c2ccc3c(c2)[C@@H]2[C@@H](CCN2C(=O)Cc2ccncc2)[C@@H](CO)N3)c1,inactive
16,COc1ccc(CC(=O)Nc2ccc(C)c(S(=O)(=O)N3CCCCCC3)c2)cc1,inactive
17,COc1ccc(C)cc1NC(=O)C1CCN(S(=O)(=O)c2cccc3cccnc23)CC1,inactive
18,O=c1c2cc(Br)ccc2[nH]c(=S)n1Cc1ccccn1,inactive
19,CCc1c(C(=O)Nc2cc(C(=O)OC)ccc2C)csc1C,inactive
20,CC(=O)Nc1cccc(OCCCNC(=O)c2ccc(C(C)(C)C)cc2)c1,inactive
21,CC(C)(C)c1ccc(C(=O)Nc2ccc3c(c2)C(=O)NC3=O)cc1,inactive
22,CN(C)CC(=O)Nc1ccc2c(c1)[C@@H]1C[C@@H](CC(=O)NC3CCCCC3)O[C@H](CO)[C@@H]1O2,inactive
23,CC(Oc1ccccc1Cl)C(=O)N1CCOCC1 (stereo not given),inactive
24,COc1cccc(NC(=O)COc2cccc3c2CCNC3=O)c1,inactive

row,Structure (SMILES),outcome
1,Cc1ccc(NC(=O)C2CCN(S(C)(=O)=O)CC2)cc1Cl,inactive
2,Cc1ccc(C)c(NS(=O)(=O)c2cc(C(=O)NCc3ccncc3)ccc2C)c1,inactive
3,COc1ccc(NC(=O)N2C[C@@H](O)COC[C@@H]3O[C@H](CC(=O)NC4Cc5ccccc5C4)CC[C@H]32)cc1,inactive
4,O=C(NCCN1CCC(n2c(=O)[nH]c3ccccc32)CC1)c1ccccc1,inactive
5,COC(=O)[C@]12CCCCC=C1N(Cc1cccc3ccccc13)C(=O)[C@H](CC(=O)NCCC(C)C)C2,inactive
6,CCOC(=O)[C@]12CCCC=C1N(Cc1ccccc1)C(=O)[C@H](CC(=O)NCc1cccs1)C2,inactive
7,CCCCNC(=O)C[C@@H]1C[C@@]2(C(=O)OC)CCCCC=C2N(CCC2=CCCCC2)C1=O,inactive
8,CCOC(=O)[C@]12CCC=C1N(Cc1cccc3ccccc13)C(=O)[C@H](CC(=O)N1CCCC1)C2,inactive
9,O=C(c1ccc(F)cc1)N1CCC(C(=O)N2CCCc3ccccc32)CC1,inactive
10,COc1ccccc1CN1[C@H](CO)[C@@H](c2ccccc2)C12CN(C(=O)c1ccccn1)C2,inactive
11,CCc1cccc(OCCN2CCCC2)c1,inactive
12,CC1CCN(CCOc2ccc(OCc3ccccc3)cc2)CC1,inactive
13,CC(OC(=O)c1ccc2c(=O)n3c(nc2c1)CCC3)C(=O)NC1CCCCC1C (stereo not given),inactive
14,C[C@@H]1CCCCO[C@@H](CN(C)C(=O)Nc2ccc(C(F)(F)F)cc2)[C@H](C)CN([C@H](C)CO)C(=O)c2cc(NC(=O)Cc3ccccc3)ccc2O1,inactive
15,C[C@@H]1CCCCO[C@H](CN(C)Cc2ccc(C(F)(F)F)cc2)[C@H](C)CN([C@@H](C)CO)C(=O)c2cc(NC(=O)c3ccccc3)ccc2O1,inactive
16,C[C@H](CO)N1C[C@H](C)[C@H](CN(C)C(=O)Nc2ccc(F)cc2)OCCCC[C@H](C)Oc2ccc(NC(=O)c3ccccc3)cc2C1=O,inactive
17,C[C@@H]1CN([C@H](C)CO)C(=O)c2cc(NC(=O)Nc3ccc(C(F)(F)F)cc3)ccc2O[C@@H](C)CCCCO[C@@H]1CN(C)C(=O)Cc1ccccc1,inactive
18,Cc1nc2ccccc2n1C(c1cccnc1)c1nc2ccccc2[nH]1 (stereo not given),inactive
19,O=C1c2ccccc2C(=O)N1CC(=O)N1c2ccccc2Sc2ccc(C(F)(F)F)cc21,inactive
20,COc1ccccc1NCC(=O)N/N=C(\C)c1ccc(Br)s1,inactive
21,O=C(NCCCCNC(=O)c1cccnc1Cl)c1cccnc1Cl,inactive
22,Cc1ccc(CNCc2cc(Cl)ccc2O)cc1,inactive
23,Oc1ccc(Cl)cc1CNCc1ccc(F)cc1,inactive
24,O=C(NC1CC1)c1cccc(NC(=O)c2cc(S(=O)(=O)N3CCOCC3)ccc2Cl)c1,inactive

row,Structure (SMILES),outcome
1,O=C(C[C@@H]1CC[C@H]2[C@@H](COC[C@H](O)CN2C(=O)c2ccccc2F)O1)NCc1ccccc1,inactive
2,COc1cccc(C(=O)N2CCOCC2)c1,inactive
3,CCC(=O)Nc1nnc(/C=C/c2ccc(OC)cc2)s1,inactive
4,C[C@@H]1CCCCO[C@H](CN(C)C(=O)NC2CCCCC2)[C@@H](C)CN([C@H](C)CO)C(=O)c2cc(NC(=O)CCCCCC(=O)Nc3ccccc3N)ccc2O1,inactive
5,Clc1cc(Br)ccc1OCCCn1ccnc1,inactive
6,Clc1cc(Br)ccc1OCCOCCN1CCCC1,inactive
7,COc1ccc(C(=O)NCCNc2nc3c(C)cccc3cc2C#N)cc1OC,inactive
8,Cn1c(N)c(C(=O)N2CCN(c3ccccc3)CC2)c(=O)n(C)c1=O,inactive
9,CN1c2ccc(Br)cc2[C@H]2[C@H](CCN2C(=O)C2CCC2)[C@H]1CO,inactive
10,CN1c2ccc(Br)cc2[C@@H]2[C@@H](CCN2C(=O)C2CCCC2)[C@H]1CO,inactive
11,COc1cccc(C2(c3cccc(OC)c3)CC2C(=O)Nc2ccc(F)cc2)c1 (stereo not given),inactive
12,CN1C(C)(C)c2ccccc2OS1(=O)=O,inactive
13,COc1ccc(S(=O)(=O)N2CCC(C(=O)NCCC(=O)NCc3ccccn3)CC2)cc1,inactive
14,O=C(CN1CCN(S(=O)(=O)c2ccccc2F)CC1)NC1CCCC1,inactive
15,O=C(NCc1ccccc1)[C@H]1CCCN1C(=O)[C@H]1CCCN1C(=O)c1ccc(Cl)cc1,inactive
16,COc1ccc(C2=Nn3c(nnc3-c3ccccc3Cl)SC2)cc1OCC1CC1,inactive
17,Cc1ccc(S(=O)(=O)Cc2ccccc2Cl)cc1,inactive
18,CC(NC(=O)CN1CCN(c2cccc(Cl)c2)CC1)c1ccccc1 (stereo not given),inactive
19,CC(C)(C)c1ccc(C(=O)OCC(=O)Nc2sc3c(c2C#N)CCC3)cc1,inactive
20,COc1ccc(C(CNC(=O)c2cccc3cccnc23)N(C)C)cc1 (stereo not given),inactive
21,COc1ccc(-c2nc(NCCCN(C)C)c3ccccc3n2)cc1,inactive
22,COC(=O)[C@@H]1[C@H](CCc2ccccc2)NC(=O)N(Cc2ccccc2)[C@@H]1C,inactive
23,COc1ccc(C2=Nc3ccccc3N(C(=O)c3ccncc3)C2C(=O)NC(C)C)cc1 (stereo not given),inactive
